# Screening results from PubChem BioAssay.
# This excerpt belongs to a sample that is enriched for hits.
# ST2 inh: blocks human ST2 binding to IL-33; Q01638; AlphaLISA ST2-Fc/biotin-IL-33 interaction, 1 h; inhibition, % for hits at 17 µM; 78,000 compounds, 2.3% hits; AID 1259354; in the data active = inhibition above about 30%
# Active calls of the source: *; i = inactive; ! = repeats disagree.
SMILES,ST2 inh
NC(=O)c1oc2ccccc2c1NC(=O)c1ccco1,i
O=S(=O)(NCc1ccccc1)NCc1ccccn1,i
COc1ccc(-c2csc(/C(C#N)=C/c3ccccc3Cl)n2)cc1,42%*
Cc1ccccc1C(=O)Nc1ccc([N+](=O)[O-])cc1,i
CC(C)Cn1cc(C(=O)NC2CCCCC2)c2c3ccccc3n(C)c2c1=O,36%*
COC(=O)[C@@H]1CCCN1Cc1cnc2c(-c3ccccc3)cnn2c1,i
CC(C)(C)c1ccc(C(=O)Nc2ccc3c(c2)OCO3)cc1,i
CC(C)CCNC(=O)c1cc(=O)[nH]c2ccc(S(=O)(=O)N3CCCCCC3)cc12,i
CCOc1ccc(-c2nc3s/c(=C\c4ccc(F)cc4)c(=O)n3n2)cc1,i
CC(=O)N(CN1C(=O)c2ccccc2S1(=O)=O)CN1C(=O)c2ccccc2S1(=O)=O,i
OCc1ccc(-c2cccc3ccnn23)cc1,i
O=C(Nc1ccccc1[N+](=O)[O-])c1cccc(S(=O)(=O)N2CCc3ccccc3C2)c1,40%*
CC1=NN(c2cccc(Cl)c2)C(=O)/C1=C\c1ccc(C)cc1,30%*
O=C(CSc1c2c(nc3ccc(Cl)cc13)CCCC2)Nc1cccnc1,i
CC(C)c1ccc(/C=C2\Sc3ccccc3C2=O)cc1[N+](=O)[O-],i
O=C1NC(=Nc2ccccc2)S/C1=C/c1cc(Br)ccc1O,36%*
COc1cc(O)c2c(=O)c(O[C@@H]3O[C@@H](C)[C@H](O)[C@@H](O)[C@H]3O)c(-c3ccc(O)cc3)oc2c1O,i
O=[N+]([O-])c1cccc(Cl)c1N1CCN(c2ccc([N+](=O)[O-])c3cccnc23)CC1,i
CCc1cccc(C)c1NC(=O)COc1ccc(Cl)cc1Cl,i
CCN(CC)c1ccc2cc(-c3nnc(-c4ccccc4Br)o3)c(=O)oc2c1,i
CSc1cccc(CNC2CC(=O)N(Cc3ccc(F)cc3)C2)c1 (stereo not drawn),i
CCOc1ccc(N2C(=O)S/C(=C\c3ccccc3)C2=O)cc1,i
CCN(CC)CCNC(=O)c1ccc(N=Cc2cc(Cl)cc(Cl)c2O)cc1,i
O=C(c1ccc(F)cc1)N1C[C@@H]2C[C@H](C1)c1ccc(-c3ccccc3CN3CCOCC3)c(=O)n1C2,i
COc1cccc2ccc(/C=C/c3ccc4c(c3)OCO4)nc12,i
SMILES,ST2 inh
c1ccc2c(CN3CCOCC3)ccnc2c1,40%*
NNC(=O)C(=O)Nc1nc(-c2ccc(Cl)cc2)cs1,i
CCCn1cnc2cc(NCc3cccs3)ccc21,i
Cc1ccc(-n2c(SCC(=O)Nc3cc(C)ccc3C)nc3c(c2=O)SCC3)cc1,i
CN(c1ncccc1C(=O)N1C[C@H](N(C)C)C[C@H]1CO)C1CCCCC1,i
O=[N+]([O-])c1ccc(O)c(C=Nc2ccc(-c3nc4ncccc4o3)cc2)c1,i
COc1ccc(C(=O)Nc2cccc(C(=O)O)c2)cc1S(=O)(=O)N1CCOCC1,i
O=[N+]([O-])c1cc2c(cc1C=Nc1ccc(O)c(-c3nc4ccccc4[nH]3)c1)OCO2,30%*
Oc1cccc(C=Nc2ccc(Cl)c(Cl)c2)c1O,i
CC(C)c1nc(CC2NC(=O)c3ccccc32)n(-c2ccccn2)n1 (stereo not drawn),i
O=C(CN1C(=O)C2CCCCN2c2ccc(S(=O)(=O)N3CCCCC3)cc21)NC1CCCC1 (stereo not drawn),i
CCOc1cc(Br)cc(C=O)c1O,i
N#C/C(=C/c1ccccc1Cl)c1nc(-c2ccccc2)cs1,65%*
O=C(O)c1ccc(CN2C[C@H](O)C[C@H]2c2nc(-c3ccc(C(F)(F)F)cc3)no2)cc1,i
CC(C)C1CN(C(=O)c2ccc(=O)[nH]c2)CCCN1CC1CC1 (stereo not drawn),i
CC(=O)NC[C@H]1O[C@@H](CO)[C@@H](O)[C@H]1N1CCN(c2ccccc2)CC1,37%*
C=CCOc1ccc(/C=C2\C(=O)NN(c3cccc(Br)c3)C2=O)cc1OC,34%*
O=C1CN(C(=O)c2ccccc2)C(=O)CN1C(=O)c1ccccc1,i
COCCn1c(CNC(=O)c2ccc(F)cc2)nc2cccnc21,i
O=C(CN1CCN(Cc2ccc(F)cc2)C1=O)NCc1ccco1,i
COc1cc2c(cc1OC)CN(C1CCCN(Cc3nc(-c4ccccc4)no3)C1)CC2 (stereo not drawn),i
CCOCCCn1c(=N)c(C(=O)NCCCOC)cc2c(=O)n3ccccc3nc21,i
O=C(Nc1ncnc2sc3c(c12)CCCC3)c1ccccc1Br,i
CCNC(=O)O[C@@H]1CO[C@H]2[C@@H]1OC[C@@H]2NC(=O)Nc1ccc(C(C)C)cc1,i
COc1ccc(Cc2nnc(NC(=O)Nc3cccc(Cl)c3)s2)cc1OC,i
CC(=O)c1ccc(NC(=O)O[C@@H]2CO[C@H]3[C@@H]2OC[C@@H]3NC(=O)Nc2cccc(C#N)c2)cc1,i
N#Cc1cc2[nH]c3ccccc3c2n(-c2ccc([N+](=O)[O-])cc2)c1=N,34%*!
Cn1c(=O)c2c(nc(N3CCCCC3)n2Cc2c(Cl)cccc2Cl)n(C)c1=O,31%*
